Columns and labels:
Experiment in all cases: log2 ratio of Biotin-Ahx-Ub-VS probe labelling (fragment/DMSO); higher = less target engagement (more negative = stronger competition), active = hit call of the paper (q ≤ 0.05, log2 ratio ≤ -1)
Conditions in all cases: compound concentration: 200 uM; treatment time: 3 h
USP42 = target: T1, USP42 (UniProt Q9H9J4)
T1 sequence (whole entry): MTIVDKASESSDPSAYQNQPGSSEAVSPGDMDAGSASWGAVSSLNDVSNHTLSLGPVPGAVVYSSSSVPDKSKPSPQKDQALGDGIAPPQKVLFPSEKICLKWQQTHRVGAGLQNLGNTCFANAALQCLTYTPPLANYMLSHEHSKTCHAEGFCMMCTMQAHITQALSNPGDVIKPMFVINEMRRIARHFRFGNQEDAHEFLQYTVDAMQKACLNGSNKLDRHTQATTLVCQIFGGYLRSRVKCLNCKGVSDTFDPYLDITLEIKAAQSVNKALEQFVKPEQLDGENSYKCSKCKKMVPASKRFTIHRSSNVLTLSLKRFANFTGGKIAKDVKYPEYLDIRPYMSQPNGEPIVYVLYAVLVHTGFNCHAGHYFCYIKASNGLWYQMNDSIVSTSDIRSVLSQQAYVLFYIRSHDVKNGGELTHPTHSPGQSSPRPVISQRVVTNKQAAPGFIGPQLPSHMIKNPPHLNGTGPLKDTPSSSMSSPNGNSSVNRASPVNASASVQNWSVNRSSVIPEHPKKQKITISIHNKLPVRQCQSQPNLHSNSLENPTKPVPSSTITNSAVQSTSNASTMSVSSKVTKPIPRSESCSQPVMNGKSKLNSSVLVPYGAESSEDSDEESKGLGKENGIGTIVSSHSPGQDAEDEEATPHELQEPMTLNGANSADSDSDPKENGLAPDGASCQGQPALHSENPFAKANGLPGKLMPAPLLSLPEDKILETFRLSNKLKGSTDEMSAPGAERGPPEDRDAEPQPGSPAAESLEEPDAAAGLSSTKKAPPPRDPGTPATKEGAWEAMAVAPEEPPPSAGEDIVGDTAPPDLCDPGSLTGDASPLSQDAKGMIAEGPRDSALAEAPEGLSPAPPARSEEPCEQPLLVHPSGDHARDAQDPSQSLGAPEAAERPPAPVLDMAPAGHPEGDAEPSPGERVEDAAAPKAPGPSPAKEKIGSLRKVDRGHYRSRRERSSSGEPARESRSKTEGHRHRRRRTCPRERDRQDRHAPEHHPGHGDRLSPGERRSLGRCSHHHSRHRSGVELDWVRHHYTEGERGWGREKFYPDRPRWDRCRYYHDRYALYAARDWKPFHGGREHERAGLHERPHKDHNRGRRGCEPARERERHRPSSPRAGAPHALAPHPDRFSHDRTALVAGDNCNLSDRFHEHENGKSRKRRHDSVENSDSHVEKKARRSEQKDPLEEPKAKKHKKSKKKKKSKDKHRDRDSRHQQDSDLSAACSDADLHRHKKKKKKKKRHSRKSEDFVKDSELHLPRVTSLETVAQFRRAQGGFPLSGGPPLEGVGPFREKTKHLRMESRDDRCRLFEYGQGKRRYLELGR
Outline: (§1)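 HEK293T lysate, 495 µg per sample in Tris/CHAPS/IGEPAL buffer with protease inhibitors, was treated in triplicate with fragment at 200 µM or vehicle for 3 h and then with Biotin-Ahx-Ub-VS at 0.5 µM final for 1 h. Labelled DUBs were NeutrAvidin-enriched, digested with LysC and trypsin, and run by diaPASEF LC-MS/MS. Spectronaut label-free quantities were global-median-normalised, and values are average log2 fragment/vehicle ratios by unpaired t-test on proteins with ≥2 unique peptides.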

USP46 = USP46 (UniProt P62068)
Outline: as §1

USP47 = target: T2, USP47 (UniProt Q96K76)
T2 sequence (whole entry): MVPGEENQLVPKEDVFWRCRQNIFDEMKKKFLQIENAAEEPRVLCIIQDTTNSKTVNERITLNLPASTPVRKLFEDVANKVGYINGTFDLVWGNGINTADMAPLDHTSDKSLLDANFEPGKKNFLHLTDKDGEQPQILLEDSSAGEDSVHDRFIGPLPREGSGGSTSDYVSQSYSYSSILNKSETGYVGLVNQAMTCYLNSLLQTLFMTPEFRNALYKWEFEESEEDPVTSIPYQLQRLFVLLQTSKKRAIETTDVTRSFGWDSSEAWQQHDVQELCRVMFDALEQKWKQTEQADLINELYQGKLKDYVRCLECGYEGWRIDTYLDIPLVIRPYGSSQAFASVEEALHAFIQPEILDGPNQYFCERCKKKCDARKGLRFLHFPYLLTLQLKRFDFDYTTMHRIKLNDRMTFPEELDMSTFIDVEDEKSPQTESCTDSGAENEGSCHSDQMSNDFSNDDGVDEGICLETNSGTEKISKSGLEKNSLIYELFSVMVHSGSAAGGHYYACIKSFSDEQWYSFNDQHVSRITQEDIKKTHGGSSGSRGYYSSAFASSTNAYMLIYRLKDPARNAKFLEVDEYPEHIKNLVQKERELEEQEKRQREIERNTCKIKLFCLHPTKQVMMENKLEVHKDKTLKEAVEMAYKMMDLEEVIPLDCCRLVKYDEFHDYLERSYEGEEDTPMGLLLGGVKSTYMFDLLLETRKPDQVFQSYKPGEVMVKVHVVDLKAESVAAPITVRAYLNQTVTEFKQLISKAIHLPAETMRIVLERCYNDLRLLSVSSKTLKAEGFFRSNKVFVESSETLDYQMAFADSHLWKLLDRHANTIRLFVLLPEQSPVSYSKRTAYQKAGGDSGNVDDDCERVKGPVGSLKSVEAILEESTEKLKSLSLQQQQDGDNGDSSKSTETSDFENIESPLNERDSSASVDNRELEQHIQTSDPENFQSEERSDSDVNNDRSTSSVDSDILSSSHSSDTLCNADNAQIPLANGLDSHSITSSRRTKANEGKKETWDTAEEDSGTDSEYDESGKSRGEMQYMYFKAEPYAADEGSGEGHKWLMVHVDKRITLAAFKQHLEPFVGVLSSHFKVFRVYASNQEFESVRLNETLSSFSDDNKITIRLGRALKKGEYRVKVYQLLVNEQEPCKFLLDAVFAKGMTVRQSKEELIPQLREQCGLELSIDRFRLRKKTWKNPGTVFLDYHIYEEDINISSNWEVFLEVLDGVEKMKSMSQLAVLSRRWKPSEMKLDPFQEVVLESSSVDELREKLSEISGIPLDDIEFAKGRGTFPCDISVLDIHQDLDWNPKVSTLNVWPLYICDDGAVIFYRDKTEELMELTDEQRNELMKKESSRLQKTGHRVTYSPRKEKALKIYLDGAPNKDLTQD
Outline: as §1

USP48 = target: T3, USP48 (UniProt Q86UV5)
T3 sequence (whole entry): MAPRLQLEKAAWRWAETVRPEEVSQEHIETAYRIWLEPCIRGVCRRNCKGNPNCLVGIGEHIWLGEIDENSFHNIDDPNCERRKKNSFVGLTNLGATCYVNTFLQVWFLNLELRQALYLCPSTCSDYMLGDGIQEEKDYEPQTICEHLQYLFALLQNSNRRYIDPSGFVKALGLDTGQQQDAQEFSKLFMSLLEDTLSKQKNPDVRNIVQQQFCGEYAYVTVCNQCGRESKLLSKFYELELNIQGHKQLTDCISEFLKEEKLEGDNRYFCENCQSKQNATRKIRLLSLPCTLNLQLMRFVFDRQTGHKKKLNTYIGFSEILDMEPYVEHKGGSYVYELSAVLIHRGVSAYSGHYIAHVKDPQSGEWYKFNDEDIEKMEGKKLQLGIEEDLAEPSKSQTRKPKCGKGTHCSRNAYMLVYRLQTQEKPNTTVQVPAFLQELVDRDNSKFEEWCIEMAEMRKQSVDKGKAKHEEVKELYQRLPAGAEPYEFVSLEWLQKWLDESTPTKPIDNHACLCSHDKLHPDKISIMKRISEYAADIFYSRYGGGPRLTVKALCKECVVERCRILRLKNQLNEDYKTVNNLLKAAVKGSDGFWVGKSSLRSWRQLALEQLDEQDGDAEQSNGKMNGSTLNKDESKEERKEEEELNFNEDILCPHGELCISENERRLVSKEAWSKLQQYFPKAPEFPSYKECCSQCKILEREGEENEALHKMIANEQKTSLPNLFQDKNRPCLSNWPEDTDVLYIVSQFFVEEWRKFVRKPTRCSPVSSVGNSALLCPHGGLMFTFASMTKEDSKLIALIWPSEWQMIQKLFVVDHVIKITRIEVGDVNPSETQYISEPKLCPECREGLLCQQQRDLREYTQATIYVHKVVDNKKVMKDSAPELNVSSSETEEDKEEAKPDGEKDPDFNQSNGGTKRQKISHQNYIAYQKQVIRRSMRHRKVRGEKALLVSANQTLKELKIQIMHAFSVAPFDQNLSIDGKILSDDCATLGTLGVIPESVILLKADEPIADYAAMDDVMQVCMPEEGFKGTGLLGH
Outline: as §1

USP5 = target: T4, USP5 (UniProt P45974)
T4 sequence (whole entry): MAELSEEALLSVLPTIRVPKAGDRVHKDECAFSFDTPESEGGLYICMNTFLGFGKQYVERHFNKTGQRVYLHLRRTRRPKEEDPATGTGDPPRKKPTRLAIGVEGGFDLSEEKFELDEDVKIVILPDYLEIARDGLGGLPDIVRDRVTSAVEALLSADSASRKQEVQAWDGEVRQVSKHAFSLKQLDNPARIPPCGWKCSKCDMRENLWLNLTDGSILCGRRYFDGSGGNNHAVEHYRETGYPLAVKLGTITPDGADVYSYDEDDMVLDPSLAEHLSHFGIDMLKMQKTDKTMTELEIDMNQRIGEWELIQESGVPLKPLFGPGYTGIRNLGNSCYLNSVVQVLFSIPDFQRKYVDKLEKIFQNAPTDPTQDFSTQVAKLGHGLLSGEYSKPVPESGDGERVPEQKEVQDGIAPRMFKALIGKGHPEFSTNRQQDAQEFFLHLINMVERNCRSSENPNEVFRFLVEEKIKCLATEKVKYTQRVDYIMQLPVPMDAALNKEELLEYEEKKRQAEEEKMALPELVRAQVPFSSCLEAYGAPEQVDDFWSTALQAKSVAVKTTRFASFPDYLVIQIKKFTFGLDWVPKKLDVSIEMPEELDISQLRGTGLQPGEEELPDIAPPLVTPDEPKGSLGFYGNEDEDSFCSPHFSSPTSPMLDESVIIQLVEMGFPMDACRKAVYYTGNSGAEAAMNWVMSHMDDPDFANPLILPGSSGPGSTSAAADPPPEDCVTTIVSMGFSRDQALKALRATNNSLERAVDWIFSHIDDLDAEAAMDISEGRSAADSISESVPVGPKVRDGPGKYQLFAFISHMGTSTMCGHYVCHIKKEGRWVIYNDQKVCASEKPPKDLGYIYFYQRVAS
Outline: as §1

USP54 = USP54 (UniProt Q70EL1)
Outline: as §1

USP7 = USP7 (UniProt Q93009)
Outline: as §1

USP8 = target: T5, USP8 (UniProt P40818)
T5 sequence (whole entry): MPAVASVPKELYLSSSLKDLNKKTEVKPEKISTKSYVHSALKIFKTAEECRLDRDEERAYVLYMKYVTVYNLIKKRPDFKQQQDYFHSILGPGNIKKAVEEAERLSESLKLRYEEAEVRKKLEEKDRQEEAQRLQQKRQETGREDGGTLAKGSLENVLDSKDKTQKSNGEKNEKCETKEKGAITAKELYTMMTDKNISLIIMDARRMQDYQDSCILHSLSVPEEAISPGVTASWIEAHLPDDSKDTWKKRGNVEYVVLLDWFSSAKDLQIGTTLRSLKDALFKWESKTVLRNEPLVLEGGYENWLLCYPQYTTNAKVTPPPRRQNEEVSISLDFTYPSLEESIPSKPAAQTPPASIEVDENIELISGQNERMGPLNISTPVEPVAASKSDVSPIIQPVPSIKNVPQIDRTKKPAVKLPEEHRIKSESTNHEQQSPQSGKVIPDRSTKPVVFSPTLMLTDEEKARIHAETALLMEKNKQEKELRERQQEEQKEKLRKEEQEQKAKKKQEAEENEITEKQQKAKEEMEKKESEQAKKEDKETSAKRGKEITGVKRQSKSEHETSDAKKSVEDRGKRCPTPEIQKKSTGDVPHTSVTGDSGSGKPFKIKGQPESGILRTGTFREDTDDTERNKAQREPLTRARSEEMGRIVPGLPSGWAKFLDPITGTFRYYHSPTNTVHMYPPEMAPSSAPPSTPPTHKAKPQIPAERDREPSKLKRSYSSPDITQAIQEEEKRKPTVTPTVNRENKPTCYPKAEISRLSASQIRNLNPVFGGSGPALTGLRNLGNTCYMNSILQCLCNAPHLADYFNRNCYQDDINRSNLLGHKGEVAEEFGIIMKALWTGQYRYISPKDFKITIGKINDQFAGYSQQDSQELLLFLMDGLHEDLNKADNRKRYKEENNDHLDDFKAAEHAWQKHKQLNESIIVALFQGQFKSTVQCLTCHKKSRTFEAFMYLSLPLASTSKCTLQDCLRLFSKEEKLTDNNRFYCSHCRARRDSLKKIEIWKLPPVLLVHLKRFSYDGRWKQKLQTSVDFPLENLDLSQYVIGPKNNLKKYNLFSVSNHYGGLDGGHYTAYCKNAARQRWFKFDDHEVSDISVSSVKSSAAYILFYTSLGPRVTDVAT
Outline: as §1

USP9X = USP9X (UniProt Q93008)
Outline: as §1

UniProt O00487 = target: UniProt O00487
Outline: as §1

Measured: log2 ratio of Biotin-Ahx-Ub-VS probe labelling

Sequence of USP7 (Q93009 whole entry, looked up): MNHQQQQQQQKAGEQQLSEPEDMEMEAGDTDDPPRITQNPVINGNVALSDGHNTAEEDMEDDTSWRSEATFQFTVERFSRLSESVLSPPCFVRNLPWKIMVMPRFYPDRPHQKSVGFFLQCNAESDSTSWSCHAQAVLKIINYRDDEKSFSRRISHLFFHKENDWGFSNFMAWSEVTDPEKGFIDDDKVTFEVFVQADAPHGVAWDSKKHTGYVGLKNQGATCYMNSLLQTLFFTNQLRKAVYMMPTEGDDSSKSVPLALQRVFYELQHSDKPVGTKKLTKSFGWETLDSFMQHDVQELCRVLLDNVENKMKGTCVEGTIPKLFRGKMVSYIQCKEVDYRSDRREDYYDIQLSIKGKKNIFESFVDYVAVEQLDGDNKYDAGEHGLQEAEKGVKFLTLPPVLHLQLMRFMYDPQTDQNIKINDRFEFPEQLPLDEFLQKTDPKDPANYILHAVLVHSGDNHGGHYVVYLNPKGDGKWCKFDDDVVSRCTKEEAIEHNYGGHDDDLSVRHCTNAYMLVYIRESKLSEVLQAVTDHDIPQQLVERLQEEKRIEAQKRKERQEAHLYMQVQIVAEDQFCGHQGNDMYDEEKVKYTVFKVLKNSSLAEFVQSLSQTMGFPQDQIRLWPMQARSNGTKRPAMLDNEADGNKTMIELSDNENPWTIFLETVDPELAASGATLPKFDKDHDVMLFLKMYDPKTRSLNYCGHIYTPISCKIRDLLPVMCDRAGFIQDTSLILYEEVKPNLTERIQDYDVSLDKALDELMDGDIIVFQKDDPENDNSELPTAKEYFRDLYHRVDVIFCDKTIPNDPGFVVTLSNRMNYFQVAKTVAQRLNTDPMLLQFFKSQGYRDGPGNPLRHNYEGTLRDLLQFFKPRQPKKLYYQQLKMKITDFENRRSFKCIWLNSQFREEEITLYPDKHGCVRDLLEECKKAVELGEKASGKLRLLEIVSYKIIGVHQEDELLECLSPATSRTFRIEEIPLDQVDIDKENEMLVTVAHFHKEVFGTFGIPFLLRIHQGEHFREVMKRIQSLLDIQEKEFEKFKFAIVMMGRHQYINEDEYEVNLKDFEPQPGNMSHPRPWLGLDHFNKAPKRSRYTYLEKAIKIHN
Sequence of USP9X (Q93008 whole entry): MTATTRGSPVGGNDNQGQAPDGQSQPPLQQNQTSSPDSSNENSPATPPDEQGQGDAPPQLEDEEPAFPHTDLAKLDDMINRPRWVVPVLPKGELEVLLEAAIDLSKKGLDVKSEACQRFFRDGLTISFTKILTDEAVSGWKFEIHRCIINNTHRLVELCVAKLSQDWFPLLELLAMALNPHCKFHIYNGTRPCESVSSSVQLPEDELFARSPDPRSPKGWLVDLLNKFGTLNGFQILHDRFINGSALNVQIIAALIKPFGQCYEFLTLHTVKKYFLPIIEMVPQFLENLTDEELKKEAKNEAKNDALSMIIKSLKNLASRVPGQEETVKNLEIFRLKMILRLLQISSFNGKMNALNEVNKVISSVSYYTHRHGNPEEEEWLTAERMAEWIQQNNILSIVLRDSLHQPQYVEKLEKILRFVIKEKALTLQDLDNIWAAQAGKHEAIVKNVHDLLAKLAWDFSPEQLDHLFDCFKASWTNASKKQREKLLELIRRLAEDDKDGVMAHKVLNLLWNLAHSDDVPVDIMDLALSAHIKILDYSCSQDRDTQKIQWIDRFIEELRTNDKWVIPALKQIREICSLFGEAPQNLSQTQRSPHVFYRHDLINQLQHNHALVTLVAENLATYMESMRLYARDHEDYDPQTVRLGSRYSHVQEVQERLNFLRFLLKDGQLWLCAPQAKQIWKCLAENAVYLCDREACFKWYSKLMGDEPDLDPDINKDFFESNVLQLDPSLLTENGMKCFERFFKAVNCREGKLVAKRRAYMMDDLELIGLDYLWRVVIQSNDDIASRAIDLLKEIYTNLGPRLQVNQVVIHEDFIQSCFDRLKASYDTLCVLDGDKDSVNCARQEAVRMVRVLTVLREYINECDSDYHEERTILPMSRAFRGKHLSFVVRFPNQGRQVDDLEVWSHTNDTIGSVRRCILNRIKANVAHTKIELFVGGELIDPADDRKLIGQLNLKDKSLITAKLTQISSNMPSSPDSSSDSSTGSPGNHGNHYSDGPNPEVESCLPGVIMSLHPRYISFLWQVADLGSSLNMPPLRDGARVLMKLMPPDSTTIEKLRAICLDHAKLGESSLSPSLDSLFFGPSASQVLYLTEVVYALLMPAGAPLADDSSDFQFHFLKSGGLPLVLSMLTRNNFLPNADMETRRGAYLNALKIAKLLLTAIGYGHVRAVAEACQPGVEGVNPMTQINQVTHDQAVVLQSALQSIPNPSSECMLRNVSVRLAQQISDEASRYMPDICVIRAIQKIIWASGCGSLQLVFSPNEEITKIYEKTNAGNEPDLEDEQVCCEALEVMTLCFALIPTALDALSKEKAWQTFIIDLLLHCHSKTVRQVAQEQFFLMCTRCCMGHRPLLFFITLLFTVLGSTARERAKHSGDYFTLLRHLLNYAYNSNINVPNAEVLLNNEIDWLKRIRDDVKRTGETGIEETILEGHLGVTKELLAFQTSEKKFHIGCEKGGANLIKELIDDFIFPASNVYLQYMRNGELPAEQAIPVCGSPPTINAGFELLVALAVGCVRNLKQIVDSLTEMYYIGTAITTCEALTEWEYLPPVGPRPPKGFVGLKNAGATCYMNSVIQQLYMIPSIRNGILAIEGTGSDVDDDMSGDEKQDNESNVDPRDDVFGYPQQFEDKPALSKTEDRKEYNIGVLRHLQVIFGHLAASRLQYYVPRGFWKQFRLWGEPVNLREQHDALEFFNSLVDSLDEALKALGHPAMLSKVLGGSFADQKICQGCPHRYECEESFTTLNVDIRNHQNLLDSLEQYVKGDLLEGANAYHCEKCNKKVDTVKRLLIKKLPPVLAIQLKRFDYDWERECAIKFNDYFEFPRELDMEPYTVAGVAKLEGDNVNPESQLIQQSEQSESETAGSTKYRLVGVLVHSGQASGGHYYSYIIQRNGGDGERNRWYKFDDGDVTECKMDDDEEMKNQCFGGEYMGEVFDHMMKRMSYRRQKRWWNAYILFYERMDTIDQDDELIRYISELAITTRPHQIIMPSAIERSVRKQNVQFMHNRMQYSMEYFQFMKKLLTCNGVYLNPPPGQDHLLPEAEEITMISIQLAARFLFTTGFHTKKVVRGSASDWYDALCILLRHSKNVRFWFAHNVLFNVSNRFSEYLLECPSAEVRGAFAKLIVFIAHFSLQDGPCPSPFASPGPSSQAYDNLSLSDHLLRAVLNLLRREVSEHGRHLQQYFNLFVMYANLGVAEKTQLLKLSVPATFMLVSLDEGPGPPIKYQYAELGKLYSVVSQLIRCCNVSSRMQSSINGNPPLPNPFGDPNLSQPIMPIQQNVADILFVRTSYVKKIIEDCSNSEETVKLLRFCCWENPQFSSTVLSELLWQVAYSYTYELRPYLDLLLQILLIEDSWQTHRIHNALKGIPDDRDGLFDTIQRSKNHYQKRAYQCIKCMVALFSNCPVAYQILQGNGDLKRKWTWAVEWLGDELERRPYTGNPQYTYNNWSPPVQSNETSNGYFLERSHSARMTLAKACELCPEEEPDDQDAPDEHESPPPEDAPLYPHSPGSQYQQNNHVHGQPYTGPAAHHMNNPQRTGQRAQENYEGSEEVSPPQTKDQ
Sequence of USP46 (P62068 whole entry): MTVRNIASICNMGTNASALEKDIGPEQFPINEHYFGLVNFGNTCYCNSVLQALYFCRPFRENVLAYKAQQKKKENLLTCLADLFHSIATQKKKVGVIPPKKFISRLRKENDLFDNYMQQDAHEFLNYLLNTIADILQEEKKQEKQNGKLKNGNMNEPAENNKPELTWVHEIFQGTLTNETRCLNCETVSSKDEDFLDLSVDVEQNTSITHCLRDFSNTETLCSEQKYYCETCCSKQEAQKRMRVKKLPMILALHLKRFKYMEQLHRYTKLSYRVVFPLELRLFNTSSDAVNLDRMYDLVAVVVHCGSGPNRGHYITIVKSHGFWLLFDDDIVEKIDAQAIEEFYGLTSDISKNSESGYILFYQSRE
Sequence of UniProt O00487 (O00487 whole entry): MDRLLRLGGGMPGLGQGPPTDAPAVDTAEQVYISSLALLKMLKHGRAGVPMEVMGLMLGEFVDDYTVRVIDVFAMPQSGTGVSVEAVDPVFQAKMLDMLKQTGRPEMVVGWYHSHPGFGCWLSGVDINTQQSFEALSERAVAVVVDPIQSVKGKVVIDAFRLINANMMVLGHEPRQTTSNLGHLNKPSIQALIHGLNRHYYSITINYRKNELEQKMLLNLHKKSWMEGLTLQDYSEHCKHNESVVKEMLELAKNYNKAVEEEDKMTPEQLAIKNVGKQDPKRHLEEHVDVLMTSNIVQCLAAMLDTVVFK

CC(O)CC1CCN(C(=O)CCl)CC1 (stereo not given)
inactive: USP42 0.406 | USP46 -0.263 | USP47 -0.689 | USP48 0.00631 | USP5 -0.447 | USP54 -0.0986 | USP7 -0.335 | USP8 -0.0562 | USP9X -0.195 | UniProt O00487 -0.189

Reference: the supplement of paper PMC11732987, “Enantioselective OTUD7B fragment discovery through chemoproteomics screening and high-throughput optimisation” (Communications Chemistry, 2025)
